# According to the OligoGym collection:
# Tests used:
# Test in all cases: pooled miR-30 sensor sort-seq; sequence = guide strand
# Conditions in all cases: shRNA
# [1] = target: GPR172A
# [2] = target: GPR137
# [3] = target: GPR176
# [4] = target: GPR173
# Note: reference of the scale not given here.
sequence,measurement,setting,value
TTCTGCTGTGGAACACGTGATA,sensor-assay potency score (higher = more potent),[1],-0.914
TTCACGTAGGAGAACACGCCAA,sensor-assay potency score (higher = more potent),[1],-0.595
TTGGTGGCTCTTGCAGTGGTGA,sensor-assay potency score (higher = more potent),[1],-1.5
ATGACGAACAGGGAGTCGCTCA,sensor-assay potency score (higher = more potent),[2],-1.35
TTTTTAATGAACCTGTTGGTGA,sensor-assay potency score (higher = more potent),[3],-0.59
AAAACGCTCAAGGAAGTCGAGC,sensor-assay potency score (higher = more potent),[1],-1.04
AATCAGTCCTAGCAGTACCAGC,sensor-assay potency score (higher = more potent),[4],-1.44
TTGCCGTAGACAGCATGGGTAG,sensor-assay potency score (higher = more potent),[4],-1.57
TGGTCAGACACATTGTACCAGC,sensor-assay potency score (higher = more potent),[2],-1.27
TGATAGAAGCTGATAGGCCTTA,sensor-assay potency score (higher = more potent),[1],-0.123
TCCAGGTAGATGCTAGTGGAGG,sensor-assay potency score (higher = more potent),[2],-2.54
TAGAGGACTGAGTAGTACCTGT,sensor-assay potency score (higher = more potent),[3],-0.351
TTGGCCTCCAGGTAGATGCTAG,sensor-assay potency score (higher = more potent),[2],-0.691
TAATCGAAGGTGTCCAGCCGGC,sensor-assay potency score (higher = more potent),[2],-0.771
TGAAGGTCCATGAAGAGCCGTG,sensor-assay potency score (higher = more potent),[4],-0.497
TACTCGAAGAGGAGCAGCTTGC,sensor-assay potency score (higher = more potent),[4],-1.59
TATGATGACCTTCTTCTTCTGG,sensor-assay potency score (higher = more potent),[3],0.194
TTCACCCTTGACCTCGTCCATG,sensor-assay potency score (higher = more potent),[4],-1.32
TCACGCACATAATCAGTCCTAG,sensor-assay potency score (higher = more potent),[4],-0.629
TTAGGGTCTGGACCAGGGGTGG,sensor-assay potency score (higher = more potent),[1],-1.64
TGACCCAGGAAGAATGACCGTA,sensor-assay potency score (higher = more potent),[1],-0.348
TTTCACAAACACTCGCCAGTAG,sensor-assay potency score (higher = more potent),[4],-0.0654
TGCACTGGCTTCATCTTGCGGT,sensor-assay potency score (higher = more potent),[4],-0.396
TAAACTTGTAGGTGCCCACGTC,sensor-assay potency score (higher = more potent),[4],0.745
AAGAATGACCGTAAGAAGCGAG,sensor-assay potency score (higher = more potent),[1],-0.349
TAACACCATGAAGTTTCCGAGC,sensor-assay potency score (higher = more potent),[3],-1.48
TTGGTTACTGCAAACACAGGGA,sensor-assay potency score (higher = more potent),[3],0.111
TCACGTAGGAGAACACGCCAAG,sensor-assay potency score (higher = more potent),[1],-1.31
ATAAAGGCCACAATCTTGCAGC,sensor-assay potency score (higher = more potent),[4],-0.595
TTGTCTGGATCAGCTCTTCTGG,sensor-assay potency score (higher = more potent),[3],-0.703
